# Assay results published in article PMC11006913.
# Residue numbers refer to the chain shown, from its start.
# Key:
# Experiment in all cases: PBM; 200 nM protein, PBS
# Conditions in all cases: dsDNA, one strand shown
# HOXB9 [1] = target: HOXB9 (Homo sapiens, UniProt P17482 171-250, T197M)
# HOXC9 [2] = target: HOXC9 (Homo sapiens, UniProt P31274 178-260, K195R)
# HOXC10 [3] = target: HOXC10 (Homo sapiens, UniProt Q9NYD6 254-340)
# ALX4 = ALX4 (Homo sapiens, UniProt Q9H161 200-286, Q225E)
# HOXB9 [4] = target: HOXB9 (Homo sapiens, UniProt P17482 171-250)
# Sequence of HOXB9 (Homo sapiens, UniProt P17482 171-250) (P17482 171-250): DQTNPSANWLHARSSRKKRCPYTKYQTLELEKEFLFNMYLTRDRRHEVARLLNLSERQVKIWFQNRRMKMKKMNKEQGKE
# HOXC9 [5] = target: HOXC9 (Homo sapiens, UniProt P31274 178-260)
# Sequence of HOXC9 (Homo sapiens, UniProt P31274 178-260) (P31274 178-260): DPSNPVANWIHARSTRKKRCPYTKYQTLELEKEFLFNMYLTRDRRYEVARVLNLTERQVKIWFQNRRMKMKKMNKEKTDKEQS
# HOXD13 [6] = target: HOXD13 (Homo sapiens, UniProt P35453 263-343, T313R)
# Sequence of HOXD13 (Homo sapiens, UniProt P35453 263-343, T313R) (P35453 263-343 T313R): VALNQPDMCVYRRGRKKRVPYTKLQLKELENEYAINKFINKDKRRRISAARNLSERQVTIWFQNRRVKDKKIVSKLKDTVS
# HOXC9 [7] = target: HOXC9 (Homo sapiens, UniProt P31274 178-260, R193K)
# Sequence of HOXC9 (Homo sapiens, UniProt P31274 178-260, R193K) (P31274 178-260 R193K): as the sequence (P31274 178-260) above, with R16K counted along it
# HOXD13 [8] = target: HOXD13 (Homo sapiens, UniProt P35453 263-343)
# Sequence of HOXD13 (Homo sapiens, UniProt P35453 263-343) (P35453 263-343): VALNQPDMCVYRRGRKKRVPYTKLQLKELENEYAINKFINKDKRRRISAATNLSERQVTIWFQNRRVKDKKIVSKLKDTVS
# HOXC10 [9] = target: HOXC10 (Homo sapiens, UniProt Q9NYD6 254-340, K271E)
# Sequence of HOXC10 (Homo sapiens, UniProt Q9NYD6 254-340, K271E) (Q9NYD6 254-340 K271E): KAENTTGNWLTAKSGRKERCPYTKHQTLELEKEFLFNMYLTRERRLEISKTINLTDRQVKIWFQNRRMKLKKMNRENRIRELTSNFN
# HOXD13 [10] = target: HOXD13 (Homo sapiens, UniProt P35453 263-343, T313A)
# Sequence of HOXD13 (Homo sapiens, UniProt P35453 263-343, T313A) (P35453 263-343 T313A): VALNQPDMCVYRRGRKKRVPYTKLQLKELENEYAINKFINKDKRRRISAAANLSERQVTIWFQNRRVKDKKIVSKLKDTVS
# HOXB9 [11] = target: HOXB9 (Homo sapiens, UniProt P17482 171-250, R186Q)
# Sequence of HOXB9 (Homo sapiens, UniProt P17482 171-250, R186Q) (P17482 171-250 R186Q): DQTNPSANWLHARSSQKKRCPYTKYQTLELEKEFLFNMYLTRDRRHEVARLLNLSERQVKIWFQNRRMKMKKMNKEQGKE
# HOXC9 [12] = target: HOXC9 (Homo sapiens, UniProt P31274 178-260, R222W)
# Sequence of HOXC9 (Homo sapiens, UniProt P31274 178-260, R222W) (P31274 178-260 R222W): as the sequence (P31274 178-260) above, with R45W counted along it
# HOXA7 [13] = target: HOXA7 (Homo sapiens, UniProt P31268 116-202)
# Sequence of HOXA7 (Homo sapiens, UniProt P31268 116-202) (P31268 116-202): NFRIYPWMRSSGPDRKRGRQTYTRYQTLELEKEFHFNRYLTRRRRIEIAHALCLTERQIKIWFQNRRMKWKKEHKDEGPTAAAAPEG
# HOXB6 [14] = target: HOXB6 (Homo sapiens, UniProt P17509 132-218, K202E)
# Sequence of HOXB6 (Homo sapiens, UniProt P17509 132-218, K202E) (P17509 132-218 K202E): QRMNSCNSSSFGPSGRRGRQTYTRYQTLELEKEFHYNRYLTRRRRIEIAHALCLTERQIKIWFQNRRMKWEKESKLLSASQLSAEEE
# HOXA7 [15] = target: HOXA7 (Homo sapiens, UniProt P31268 116-202, W177C)
# Sequence of HOXA7 (Homo sapiens, UniProt P31268 116-202, W177C) (P31268 116-202 W177C): as the sequence (P31268 116-202) above, with W62C counted along it
# HOXB6 [16] = target: HOXB6 (Homo sapiens, UniProt P17509 132-218)
# Sequence of HOXB6 (Homo sapiens, UniProt P17509 132-218) (P17509 132-218): as the sequence (P17509 132-218 K202E) above, with E71K counted along it
# VENTX [17] = target: T1, VENTX (Homo sapiens, UniProt O95231 78-163, R121Q)
# T1 sequence: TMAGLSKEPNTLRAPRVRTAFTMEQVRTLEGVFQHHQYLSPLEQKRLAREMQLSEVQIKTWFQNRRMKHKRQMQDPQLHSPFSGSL
# PRRX1 [18] = target: PRRX1 (Homo sapiens, UniProt P54821 80-166, F113S)
# Sequence of PRRX1 (Homo sapiens, UniProt P54821 80-166, F113S) (P54821 80-166 F113S): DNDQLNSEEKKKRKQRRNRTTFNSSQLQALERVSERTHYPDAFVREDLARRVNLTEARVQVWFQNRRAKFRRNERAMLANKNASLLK
# VENTX [19] = target: T2, VENTX (Homo sapiens, UniProt O95231 78-163, Y115F)
# T2 sequence: T1 sequence with Y38F, Q44R
# PRRX1 [20] = target: PRRX1 (Homo sapiens, UniProt P54821 80-166)
# Sequence of PRRX1 (Homo sapiens, UniProt P54821 80-166) (P54821 80-166): as the sequence (P54821 80-166 F113S) above, with S34F counted along it
# VENTX [21] = target: T3, VENTX (Homo sapiens, UniProt O95231 78-163)
# T3 sequence: T1 sequence with Q44R
# CRX = CRX (Homo sapiens, UniProt O43186 26-111, R41L)
# Sequence of CRX (O43186 26-111 R41L): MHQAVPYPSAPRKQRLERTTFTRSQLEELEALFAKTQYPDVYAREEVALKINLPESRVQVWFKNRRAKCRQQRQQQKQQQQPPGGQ
# ALX3 [22] = target: ALX3 (Homo sapiens, UniProt O95076 139-225, N203Q)
# Sequence of ALX3 (Homo sapiens, UniProt O95076 139-225, N203Q) (O95076 139-225 N203Q): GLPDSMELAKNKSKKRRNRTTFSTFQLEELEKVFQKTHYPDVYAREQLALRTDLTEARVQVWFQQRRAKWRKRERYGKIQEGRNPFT
# ALX3 [23] = target: ALX3 (Homo sapiens, UniProt O95076 139-225)
# Sequence of ALX3 (Homo sapiens, UniProt O95076 139-225) (O95076 139-225): as the sequence (O95076 139-225 N203Q) above, with Q65N counted along it
# VAX1 [24] = target: VAX1 (Homo sapiens, UniProt Q5SQQ9 86-172)
# Sequence of VAX1 (Homo sapiens, UniProt Q5SQQ9 86-172) (Q5SQQ9 86-172): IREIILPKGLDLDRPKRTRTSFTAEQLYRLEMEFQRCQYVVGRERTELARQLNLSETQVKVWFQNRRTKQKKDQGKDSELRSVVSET
# VAX1 [25] = target: VAX1 (Homo sapiens, UniProt Q5SQQ9 86-172, T142I)
# Sequence of VAX1 (Homo sapiens, UniProt Q5SQQ9 86-172, T142I) (Q5SQQ9 86-172 T142I): as the sequence (Q5SQQ9 86-172) above, with T57I counted along it
# ALX3 [26] = target: ALX3 (Homo sapiens, UniProt O95076 139-225, N203S)
# Sequence of ALX3 (Homo sapiens, UniProt O95076 139-225, N203S) (O95076 139-225 N203S): as the sequence (O95076 139-225 N203Q) above, with Q65S counted along it
# VAX1 [27] = target: VAX1 (Homo sapiens, UniProt Q5SQQ9 86-172, K157R)
# Sequence of VAX1 (Homo sapiens, UniProt Q5SQQ9 86-172, K157R) (Q5SQQ9 86-172 K157R): as the sequence (Q5SQQ9 86-172) above, with K72R counted along it
# HOXA2 [28] = target: HOXA2 (Homo sapiens, UniProt O43364 129-215, R185T)
# Sequence of HOXA2 (Homo sapiens, UniProt O43364 129-215, R185T) (O43364 129-215 R185T): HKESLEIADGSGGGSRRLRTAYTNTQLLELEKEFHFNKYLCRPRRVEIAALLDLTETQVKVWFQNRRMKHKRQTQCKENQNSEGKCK
# HOXA2 [29] = target: HOXA2 (Homo sapiens, UniProt O43364 129-215, R185K)
# Sequence of HOXA2 (Homo sapiens, UniProt O43364 129-215, R185K) (O43364 129-215 R185K): as the sequence (O43364 129-215 R185T) above, with T57K counted along it
# HOXA2 [30] = target: HOXA2 (Homo sapiens, UniProt O43364 129-215, Y150S)
# Sequence of HOXA2 (Homo sapiens, UniProt O43364 129-215, Y150S) (O43364 129-215 Y150S): as the sequence (O43364 129-215 R185T) above, with Y22S, T57R counted along it
# HOXA2 [31] = target: HOXA2 (Homo sapiens, UniProt O43364 129-215)
# Sequence of HOXA2 (Homo sapiens, UniProt O43364 129-215) (O43364 129-215): as the sequence (O43364 129-215 R185T) above, with T57R counted along it
# Sequence of HOXB9 (Homo sapiens, UniProt P17482 171-250, T197M) (P17482 171-250 T197M): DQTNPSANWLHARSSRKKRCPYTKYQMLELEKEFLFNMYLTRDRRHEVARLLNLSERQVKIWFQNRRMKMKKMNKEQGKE
# Sequence of HOXC10 (Homo sapiens, UniProt Q9NYD6 254-340) (Q9NYD6 254-340): as the sequence (Q9NYD6 254-340 K271E) above, with E18K counted along it
# Sequence of HOXC9 (Homo sapiens, UniProt P31274 178-260, K195R) (P31274 178-260 K195R): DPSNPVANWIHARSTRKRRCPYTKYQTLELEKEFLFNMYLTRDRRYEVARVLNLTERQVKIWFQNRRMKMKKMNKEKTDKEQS
# Sequence of ALX4 (Q9H161 200-286 Q225E): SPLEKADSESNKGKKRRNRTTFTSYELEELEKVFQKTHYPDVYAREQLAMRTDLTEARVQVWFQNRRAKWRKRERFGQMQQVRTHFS
sequence,measurement,setting,value
AATAAAAT,binding signal,HOXB9 [1],"10 upbm affinity estimate (log intensity, higher = more binding, comparable within an allelic series)"
same,binding signal,HOXC9 [2],"12.7 upbm affinity estimate (log intensity, higher = more binding, comparable within an allelic series)"
same,binding signal,HOXC10 [3],"12.5 upbm affinity estimate (log intensity, higher = more binding, comparable within an allelic series)"
same,binding signal,ALX4,"11.1 upbm affinity estimate (log intensity, higher = more binding, comparable within an allelic series)"
same,binding signal,HOXB9 [4],"12.1 upbm affinity estimate (log intensity, higher = more binding, comparable within an allelic series)"
same,binding signal,HOXC9 [5],"12.7 upbm affinity estimate (log intensity, higher = more binding, comparable within an allelic series)"
same,binding signal,HOXD13 [6],"10.8 upbm affinity estimate (log intensity, higher = more binding, comparable within an allelic series)"
same,binding signal,HOXC9 [7],"12.7 upbm affinity estimate (log intensity, higher = more binding, comparable within an allelic series)"
same,binding signal,HOXD13 [8],"11.8 upbm affinity estimate (log intensity, higher = more binding, comparable within an allelic series)"
same,binding signal,HOXC10 [9],"12 upbm affinity estimate (log intensity, higher = more binding, comparable within an allelic series)"
same,binding signal,HOXD13 [10],"11.8 upbm affinity estimate (log intensity, higher = more binding, comparable within an allelic series)"
same,binding signal,HOXB9 [11],"11.7 upbm affinity estimate (log intensity, higher = more binding, comparable within an allelic series)"
same,binding signal,HOXC9 [12],"11.5 upbm affinity estimate (log intensity, higher = more binding, comparable within an allelic series)"
GTAATAAA,binding signal,HOXB9 [1],"10.1 upbm affinity estimate (log intensity, higher = more binding, comparable within an allelic series)"
same,binding signal,HOXC9 [2],"13.2 upbm affinity estimate (log intensity, higher = more binding, comparable within an allelic series)"
same,binding signal,HOXA7 [13],"11.4 upbm affinity estimate (log intensity, higher = more binding, comparable within an allelic series)"
same,binding signal,HOXC10 [3],"13 upbm affinity estimate (log intensity, higher = more binding, comparable within an allelic series)"
same,binding signal,HOXB6 [14],"9.9 upbm affinity estimate (log intensity, higher = more binding, comparable within an allelic series)"
same,binding signal,HOXB9 [4],"12.6 upbm affinity estimate (log intensity, higher = more binding, comparable within an allelic series)"
same,binding signal,HOXC9 [5],"13.3 upbm affinity estimate (log intensity, higher = more binding, comparable within an allelic series)"
same,binding signal,HOXD13 [6],"11 upbm affinity estimate (log intensity, higher = more binding, comparable within an allelic series)"
same,binding signal,HOXC9 [7],"13.2 upbm affinity estimate (log intensity, higher = more binding, comparable within an allelic series)"
same,binding signal,HOXD13 [8],"12.1 upbm affinity estimate (log intensity, higher = more binding, comparable within an allelic series)"
same,binding signal,HOXC10 [9],"12.6 upbm affinity estimate (log intensity, higher = more binding, comparable within an allelic series)"
same,binding signal,HOXD13 [10],"11.9 upbm affinity estimate (log intensity, higher = more binding, comparable within an allelic series)"
same,binding signal,HOXB9 [11],"12.3 upbm affinity estimate (log intensity, higher = more binding, comparable within an allelic series)"
same,binding signal,HOXC9 [12],"11.4 upbm affinity estimate (log intensity, higher = more binding, comparable within an allelic series)"
same,binding signal,HOXA7 [15],"8.79 upbm affinity estimate (log intensity, higher = more binding, comparable within an allelic series)"
same,binding signal,HOXB6 [16],"11.8 upbm affinity estimate (log intensity, higher = more binding, comparable within an allelic series)"
CCGATTAC,binding signal,VENTX [17],"10.3 upbm affinity estimate (log intensity, higher = more binding, comparable within an allelic series)"
same,binding signal,PRRX1 [18],"9.76 upbm affinity estimate (log intensity, higher = more binding, comparable within an allelic series)"
same,binding signal,VENTX [19],"10.4 upbm affinity estimate (log intensity, higher = more binding, comparable within an allelic series)"
same,binding signal,PRRX1 [20],"11.8 upbm affinity estimate (log intensity, higher = more binding, comparable within an allelic series)"
AACCGATT,binding signal,VENTX [17],"10.1 upbm affinity estimate (log intensity, higher = more binding, comparable within an allelic series)"
same,binding signal,VENTX [19],"10.3 upbm affinity estimate (log intensity, higher = more binding, comparable within an allelic series)"
ATTTATTG,binding signal,HOXB9 [1],"9.87 upbm affinity estimate (log intensity, higher = more binding, comparable within an allelic series)"
same,binding signal,HOXC9 [2],"12.5 upbm affinity estimate (log intensity, higher = more binding, comparable within an allelic series)"
same,binding signal,HOXC10 [3],"12.4 upbm affinity estimate (log intensity, higher = more binding, comparable within an allelic series)"
same,binding signal,ALX4,"11.2 upbm affinity estimate (log intensity, higher = more binding, comparable within an allelic series)"
same,binding signal,HOXB9 [4],"11.9 upbm affinity estimate (log intensity, higher = more binding, comparable within an allelic series)"
same,binding signal,HOXC9 [5],"12.7 upbm affinity estimate (log intensity, higher = more binding, comparable within an allelic series)"
same,binding signal,HOXD13 [6],"10.9 upbm affinity estimate (log intensity, higher = more binding, comparable within an allelic series)"
same,binding signal,HOXC9 [7],"12.6 upbm affinity estimate (log intensity, higher = more binding, comparable within an allelic series)"
same,binding signal,HOXD13 [8],"12.2 upbm affinity estimate (log intensity, higher = more binding, comparable within an allelic series)"
same,binding signal,HOXC10 [9],"11.7 upbm affinity estimate (log intensity, higher = more binding, comparable within an allelic series)"
same,binding signal,HOXD13 [10],"12 upbm affinity estimate (log intensity, higher = more binding, comparable within an allelic series)"
same,binding signal,HOXB9 [11],"11.6 upbm affinity estimate (log intensity, higher = more binding, comparable within an allelic series)"
same,binding signal,HOXC9 [12],"11.2 upbm affinity estimate (log intensity, higher = more binding, comparable within an allelic series)"
CTAATCGC,binding signal,VENTX [17],"11.2 upbm affinity estimate (log intensity, higher = more binding, comparable within an allelic series)"
same,binding signal,VENTX [21],"12.3 upbm affinity estimate (log intensity, higher = more binding, comparable within an allelic series)"
same,binding signal,VENTX [19],"11.3 upbm affinity estimate (log intensity, higher = more binding, comparable within an allelic series)"
same,binding signal,CRX,"11.6 upbm affinity estimate (log intensity, higher = more binding, comparable within an allelic series)"
CACATTAG,binding signal,VENTX [17],"11 upbm affinity estimate (log intensity, higher = more binding, comparable within an allelic series)"
same,binding signal,ALX3 [22],"8.26 upbm affinity estimate (log intensity, higher = more binding, comparable within an allelic series)"
same,binding signal,ALX3 [23],"10.6 upbm affinity estimate (log intensity, higher = more binding, comparable within an allelic series)"
same,binding signal,VAX1 [24],"11.3 upbm affinity estimate (log intensity, higher = more binding, comparable within an allelic series)"
same,binding signal,VAX1 [25],"10.8 upbm affinity estimate (log intensity, higher = more binding, comparable within an allelic series)"
same,binding signal,ALX3 [26],"8.21 upbm affinity estimate (log intensity, higher = more binding, comparable within an allelic series)"
same,binding signal,VAX1 [27],"11 upbm affinity estimate (log intensity, higher = more binding, comparable within an allelic series)"
CAATAAAC,binding signal,HOXB9 [1],"9.69 upbm affinity estimate (log intensity, higher = more binding, comparable within an allelic series)"
same,binding signal,HOXC9 [2],"12.5 upbm affinity estimate (log intensity, higher = more binding, comparable within an allelic series)"
same,binding signal,HOXC10 [3],"12.2 upbm affinity estimate (log intensity, higher = more binding, comparable within an allelic series)"
same,binding signal,ALX4,"10.6 upbm affinity estimate (log intensity, higher = more binding, comparable within an allelic series)"
same,binding signal,HOXA2 [28],"9.38 upbm affinity estimate (log intensity, higher = more binding, comparable within an allelic series)"
same,binding signal,HOXB9 [4],"11.8 upbm affinity estimate (log intensity, higher = more binding, comparable within an allelic series)"
same,binding signal,HOXC9 [5],"12.7 upbm affinity estimate (log intensity, higher = more binding, comparable within an allelic series)"
same,binding signal,HOXD13 [6],"10.9 upbm affinity estimate (log intensity, higher = more binding, comparable within an allelic series)"
same,binding signal,HOXC9 [7],"12.5 upbm affinity estimate (log intensity, higher = more binding, comparable within an allelic series)"
same,binding signal,HOXA2 [29],"11.7 upbm affinity estimate (log intensity, higher = more binding, comparable within an allelic series)"
same,binding signal,HOXD13 [8],"12.2 upbm affinity estimate (log intensity, higher = more binding, comparable within an allelic series)"
same,binding signal,HOXC10 [9],"11.4 upbm affinity estimate (log intensity, higher = more binding, comparable within an allelic series)"
same,binding signal,HOXD13 [10],"11.9 upbm affinity estimate (log intensity, higher = more binding, comparable within an allelic series)"
same,binding signal,HOXB9 [11],"11.5 upbm affinity estimate (log intensity, higher = more binding, comparable within an allelic series)"
same,binding signal,HOXC9 [12],"11.1 upbm affinity estimate (log intensity, higher = more binding, comparable within an allelic series)"
same,binding signal,HOXA2 [30],"10.7 upbm affinity estimate (log intensity, higher = more binding, comparable within an allelic series)"
same,binding signal,HOXA2 [31],"9.11 upbm affinity estimate (log intensity, higher = more binding, comparable within an allelic series)"
CAATAAAA,binding signal,HOXB9 [1],"10.1 upbm affinity estimate (log intensity, higher = more binding, comparable within an allelic series)"
same,binding signal,HOXC9 [2],"13.2 upbm affinity estimate (log intensity, higher = more binding, comparable within an allelic series)"
same,binding signal,HOXC10 [3],"12.9 upbm affinity estimate (log intensity, higher = more binding, comparable within an allelic series)"
same,binding signal,ALX4,"11.2 upbm affinity estimate (log intensity, higher = more binding, comparable within an allelic series)"
same,binding signal,HOXB9 [4],"12.7 upbm affinity estimate (log intensity, higher = more binding, comparable within an allelic series)"
same,binding signal,HOXC9 [5],"13.2 upbm affinity estimate (log intensity, higher = more binding, comparable within an allelic series)"
same,binding signal,HOXD13 [6],"11.2 upbm affinity estimate (log intensity, higher = more binding, comparable within an allelic series)"
same,binding signal,HOXC9 [7],"13.2 upbm affinity estimate (log intensity, higher = more binding, comparable within an allelic series)"
same,binding signal,HOXD13 [8],"12.5 upbm affinity estimate (log intensity, higher = more binding, comparable within an allelic series)"
same,binding signal,HOXC10 [9],"12.5 upbm affinity estimate (log intensity, higher = more binding, comparable within an allelic series)"
same,binding signal,HOXD13 [10],"12.3 upbm affinity estimate (log intensity, higher = more binding, comparable within an allelic series)"
same,binding signal,HOXB9 [11],"12.4 upbm affinity estimate (log intensity, higher = more binding, comparable within an allelic series)"
same,binding signal,HOXC9 [12],"11.7 upbm affinity estimate (log intensity, higher = more binding, comparable within an allelic series)"
